The list is not random: actives were taken first. Their share in the collection is about 3%.
12-LOX inh: blocks human arachidonate 12S-lipoxygenase. purified 12hLO, xylenol orange hydroperoxide absorbance. AID 1671190. Potency, µM (titrated, usually from 108 µM), usual class: inhibitors. 1.1% of 580,000 active. P18054; active means well fitted inhibition curve with a large enough effect; inconclusive means small, poorly fitted or top-dose-only effect, or another doubt; inactive means no such curve, though single readings can be large or run the other way
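Purified human 12hLO (150 nM final) in 25 mM Hepes, 0.01% Triton X-100, pH 7.0 was preincubated 15 min at room temperature with compound. Then 40 uM arachidonic acid was added, 30 min. Hydroperoxide was read by Fe-XO absorbance ratio 573/405 nm.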
KCNH2 WT inh: inhibitors of human wildtype KCNH2 potassium channel | 0.37% of 340,000 active | U2OS, BacMam KCNH2, thallium flux FluxOr; active compounds read low | activity change, % at 1.84 µM;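 active means maximum activity change below -70%; inconclusive means maximum activity change between -70% and -50%; inactive means maximum activity change above -50%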
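U2OS cells were transduced with wild-type KCNH2 virus (2.03 x 10^8 / mL) for 4 h at room temperature, then cultured overnight at 37 C. Thallium flux was read with FluxOr dye. Rate constants were normalized to DMSO controls.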
KCNH2 3.1 inh: inhibitors of human KCNH2 3.1 potassium channel isoform. U2OS KCNH2 3.1, thallium flux FluxOr; active compounds read low. activity change, % (tested at about 1.8 µM). 0.95% of 340,000 active;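 active means maximum activity change below -70%; inconclusive means maximum activity change from -70% to -50%; inactive means maximum activity change above -50%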;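 further: thallium influx rate constant from kinetic fluorescence after stimulation buffer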
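Steps: virus added to U2OS suspension (4 h, RT, dark); medium with 10% FBS added, cells plated, 37 C overnight; FluxOr/Red40 loading buffer 45 min RT; stimulation buffer, 2 min kinetic read; rate constant normalized.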
ClpP mod: qHTS Assay for Activators of ClpP. ATP-dependent Clp protease proteolytic subunit (Bacillus subtilis (strain 168)), P80244. Potency, µM (top dose mostly 57.5 µM). purified B. subtilis ClpP, FRET peptide cleavage, 20 min. 1.9% of 340,000 active; active means well fitted falling curve with a large enough effect; inconclusive means small, poorly fitted or top-dose-only effect; inactive means no such curve, though single readings can be large or run the other way; further: the source files actives as falling curves though it sought activators and does not explain the sign; nearly all actives have a fitted effect of over 65% in size
Target sequence (P80244 whole entry, looked up): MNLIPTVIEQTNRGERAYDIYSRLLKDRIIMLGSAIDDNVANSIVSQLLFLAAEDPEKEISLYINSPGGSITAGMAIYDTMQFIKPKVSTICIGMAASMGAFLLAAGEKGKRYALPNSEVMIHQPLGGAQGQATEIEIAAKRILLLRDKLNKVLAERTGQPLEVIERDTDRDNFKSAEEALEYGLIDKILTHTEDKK
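ClpP 10 microg/mL final, pH 8 Tris/KCl buffer with BSA, glycerol, Tween-20; compound pinned in; FRET-FV substrate; RT 20 min; Ex320/Em430; ΔFRET vs ADEP 5.8 microM, DMSO, no enzyme.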
Chronic BCR inh: chronic active BCR signaling inhibition; 0.05% of 340,000 active; AID 493014; ABC-DLBCL IkBa-CBG/CBR reporter, luminescence ratio, 4 h; Potency, µM (titrated, usually from 46.1 µM), most hits filed as inhibitors; active means well fitted inhibition curve with a large enough effect in the signal ratio, with a control signal flat, not every such curve was filed as active; inconclusive means small, poorly fitted or top-dose-only effect, or effect the other way, or a change in a side signal; the % refers to the signal ratio
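TMD8 human ABC-DLBCL cells with doxycycline-inducible IκBα–green luciferase fusion and unfused red luciferase, in 0.5% FBS medium; compounds up to 46 uM, 4 h at 37C. Green/red luminescence ratio, filter-overlap corrected, fitted to concentration-response curves.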
LDHA block: inhibitors of human lactate dehydrogenase A | P00338 | purified LDHA, NADH/diaphorase-resazurin fluorescence; active compounds read low | activity change, % (values are at about 110 or 230 µM) | 0.15% of 480,000 active | AID 1347041; in the data active means activity change below about -30%; inconclusive means mostly about -25% to -30%
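Human LDH5 (2 nM) was incubated with 0.06 mM NADH and 0.2 mM pyruvate for 5 min at room temperature in Tris pH 7.4. Remaining NADH was coupled through diaphorase/resazurin, and resorufin fluorescence was read at 0 and 20 min.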
Hits are given with their value; - = inactive; ? = inconclusive; . = no result shown; ! = a repeat was not active.

SMILES	12-LOX inh	KCNH2 WT inh	KCNH2 3.1 inh	ClpP mod	Chronic BCR inh	LDHA block
CCCCOCCCNC(=O)CCC(=O)NCC(CC)CCCC (stereo not given)	-	.	.	.	.	-
O=C(CCN1CCN(C(c2ccccc2)c2ccccc2)CC1)N/N=C/c1ccc(O)cc1O	?	-	-	-	?	-
Cc1ccc2cc(C(=O)O)c(C)nc2c1	?	-	-88	-	-	-
Cc1ccc(C(=O)O)cc1NC(=S)NC(=O)c1ccc([N+](=O)[O-])c(C)c1	20µM	-	-	-	-	-
CCc1ccc(N2CC(c3noc(-c4ccc5ncccc5c4)n3)CC2=O)cc1 (stereo not given)	-	.	.	.	.	.
CCCNC(=O)CSc1nnc(C)s1	-	-	-	-	?	-
S=C(NN=C1CCC(c2ccccc2)CC1)NC1CCCCC1 (stereo not given)	35µM	.	.	.	.	-
Cc1cc(OC(=O)c2ccccc2[N+](=O)[O-])c([N+](=O)[O-])c(=O)[nH]1	?	-	-	-	-	-
COc1ccc(-c2coc3c(CN4CCOCC4)c(O)ccc3c2=O)cc1	-	-	-	-	?	-
COc1ccccc1-c1nnc(N)s1	-	-	-	.	-	-
N#Cc1c(-c2ccccc2)cc(C2CC2)nc1SCC(=O)c1cccs1	-	-	-	-	-	-
CCN1CC=C2C(C#N)=C(N)C(C#N)(C#N)C(CCc3ccccc3)C2C1 (stereo not given)	-	-	-	28µM	?	-
Cc1cccn2c(=O)c(C(=O)NC3CCCCC3)c(O)nc12	-	-	-	-	-	-
COc1ccc(C)cc1N(C(=O)c1ccccc1)c1nc2ccccc2s1	-	-	-	-	?	-
O=C(NCCc1ccccc1)c1cnc2sc(N3CCOCC3)nn2c1=O	-	.	.	10µM	.	-
Cc1ccccc1-c1coc2cc(O)ccc2c1=O	-	-	-	28µM	-	-
COC(=O)c1cc(C#N)c(N(C)Cc2ccccc2)nc1C	-	-	.	?	?	-
COc1ccc(-c2nn(-c3ccccc3)cc2C(=O)NC(=S)NNC(=O)c2ccncc2)cc1	31.6µM	-	-	-	?	-
COC(=O)c1c(C)sc(-c2c(-c3ccc4c(c3)OCCO4)[nH]c3[nH]c(=O)[nH]c(=O)c23)c1O	25.1µM	.	.	-	.	-
CCOC(=O)c1cc(-c2cccs2)nc2c1c(C)nn2-c1ccccn1	-	-	-	.	-	-
CC(=O)c1ccccc1NC(=O)c1ccc2ccccc2n1	?	.	.	.	.	-
COc1cc(OC)c(C2CC(=O)N3CN(c4ccccc4)CSC3=C2C#N)cc1OC (stereo not given)	2.8µM	-	-	-	-	-
O=C(COc1ccccc1Cl)Nc1cccc(-c2nc3ccccc3o2)c1	-	.	.	.	.	-
CCOc1cccc2sc(NC(=O)c3ccc(S(=O)(=O)N4CCc5ccccc54)cc3)nc12	-	.	.	-	.	-
Cc1ccc2c(COC(=O)[C@H](C)NC(=O)c3ccccc3)cc(=O)oc2c1	-	.	.	.	.	-
SMILES	12-LOX inh	KCNH2 WT inh	KCNH2 3.1 inh	ClpP mod	Chronic BCR inh	LDHA block
Cc1c(CN2CCC(C(=O)Nc3cccc(-c4cccc(Cl)c4)c3)CC2)cnn1C	-	-100	-85	-	?	-
CSc1c(C#N)c(N)c(C#N)c2c1COC(C)(C)C2	-	-	-	14.1µM	-	-
CCCC(C)NC(=O)Nc1cc(C(=O)NC2CC2)ccc1C (stereo not given)	-	.	.	.	.	-34
S=C1NC(C23CC4CC(CC(C4)C2)C3)=CC(c2ccccc2Cl)N1 (stereo not given)	?	.	.	.	.	-
O=C1CCCCC(Cc2ccccc2)(C(=O)Nc2ccc(F)cc2)N1 (stereo not given)	-	.	.	.	.	.
c1ccc(-c2nnc(-c3ccco3)o2)cc1	-	-	-	14µM	-	-
O=C(Cc1ccc(Cl)cc1)Nc1ccc(Br)cn1	-	-	-	-	-	-
CC(C)CNC(=S)N(Cc1ccco1)Cc1cc2cc3c(cc2[nH]c1=O)OCCO3	?	-	-	31.6µM	-	-
C/C=C/C=C/C(=O)N1CCN(CC(F)(F)F)CC1	?	.	.	.	.	-
O=S1(=O)C=C(Sc2nc3ccccc3o2)c2ccccc21	-	.	.	.	.	-
CCOc1ccc(C(C)(C)CC)cc1-c1csc(N)n1	?	.	.	.	.	-
CCC(Sc1nccn1-c1cccc(F)c1)C(=O)Nc1cc(C)on1 (stereo not given)	-	.	.	.	.	-
C=CCn1c(SCC(=O)c2[nH]c(C)c(C(C)=O)c2C)nnc1-c1ccncc1	-	-	-	32µM	-	-
Cc1cccc(CC2S/C(=N/N=C/c3ccco3)N(c3ccccc3)C2=O)c1 (stereo not given)	-	-	-104	-	?	-
CCc1ccc(-n2nc3cc(C)c(N)cc3n2)cc1	20µM	-	-	-	-	-
CN(CCC(=O)Nc1ccc2c(c1)OCO2)Cc1ccccc1	?	-	-	-	-	-
CSc1nnc(CSCc2ccc(Cl)cc2Cl)n1-c1ccccc1	-	-	-83.6	-	-	-
Cc1csc(NC(=O)c2ccc(Oc3cccc(Br)c3)nc2)n1	?	.	.	.	.	-
CCOc1ccc(CNC(=O)c2ccc(NC(=O)c3nnc(C)s3)cc2)cc1OC	?	.	.	.	.	-
COc1ccccc1N1CCN(c2ccnc3cc(Cl)ccc23)CC1	-	-	-	.	20µM	-
Cc1ccc(-c2csc(Nc3ccc4c(c3)OCO4)n2)cc1C	?	.	.	.	.	-
CCN1C(=O)C(CC(=O)NC)N(NC(=O)c2ccccc2)C1=S (stereo not given)	-	-	-	25µM	-	-
Cn1cc(CN2CCC(C(=O)Nc3cccc(-c4cccc(F)c4)c3)CC2)cn1	?	-	-	-	?	-
Cc1ccc(NC(=S)NC(=O)c2ccc(F)cc2)cc1S(=O)(=O)Nc1cccc(Cl)c1	13µM	-	-	-	?	-
Cc1cccc(N2CCN(CC(O)COc3ccc(Cl)cc3)CC2)c1 (stereo not given)	-	-	-79	-	?	-
SMILES	12-LOX inh	KCNH2 WT inh	KCNH2 3.1 inh	ClpP mod	Chronic BCR inh	LDHA block
O=CN1CCN(C(C(=O)O)c2c[nH]c3ccc(NC(=O)c4ccccc4)cc23)CC1 (stereo not given)	?	.	.	.	.	-
Cn1cnnc1CC1CCCN(C(=O)Nc2ccccc2)C1 (stereo not given)	-	.	.	.	.	.
Cc1ccc(OC(=O)c2ccccc2)cc1C	-	-	-	28.2µM	.	-
CCC(NC(C)C)C(O)c1ccc(O)c(O)c1 (stereo not given)	10µM!	-	-	-	-	-
Cc1ccc(-n2cc(CNCCn3nc(C)cc3C)c(-c3ccc(F)cc3)n2)cc1	-	-	-79.1	.	-	-
Nc1c(C(=O)NCc2ccccc2)sc2nc(N3CCOCC3)c3c(c12)CCCC3	-	-	-71.9	25.1µM	-	-
Clc1ccc(N2CCN(Cc3ccc(Br)o3)CC2)cc1	0.89µM	-	-	.	-	-
COc1ccc(CC(=O)Nc2cc3oc4ccccc4c3cc2OC)cc1	-	-	-	-	-	-
